Experimental data published in PubChem BioAssay (NCI).
“And” between values parts separate entries of the source, which are not always exact repeats. Equal entries are not always repeated. Compounds without any hit were thinned out: in the full panel of roughly 83,000, 20% have a hit.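 The test compound was applied at a single concentration to cells in 96-well plates for 48 hours, and percent growth was recorded.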 The source made the active and inactive calls. How the source made its calls: active means growth percent below 10; inactive means the rest.

Assays:
Assay in all cases: NCI-60 one-dose screen, 48 h (100 = growth as untreated, 0 = no growth, -100 = all killed)
Conditions in all cases: 10 µM unless noted
NCI-H226 lung = tested on: NCI-H226 lung
NCI-H322M lung = tested on: NCI-H322M lung
HOP-62 NSCLC = tested on: HOP-62 NSCLC
NCI-H460 lung = tested on: NCI-H460 lung
HOP-92 NSCLC = tested on: HOP-92 NSCLC
NCI-H522 lung = tested on: NCI-H522 lung
A549/ATCC NSCLC = tested on: A549/ATCC NSCLC
786-0 renal = tested on: 786-0 renal
COLO 205 colon = tested on: COLO 205 colon
DU-145 prostate = tested on: DU-145 prostate
K-562 leukemia = tested on: K-562 leukemia
MALME-3M melanoma = tested on: MALME-3M melanoma
MDA-MB-231 breast = tested on: MDA-MB-231 breast
RXF 393 renal = tested on: RXF 393 renal
SF-268 CNS = tested on: SF-268 CNS
SF-295 CNS = tested on: SF-295 CNS
SF-539 CNS = tested on: SF-539 CNS
UACC-257 melanoma = tested on: UACC-257 melanoma
M14 melanoma = tested on: M14 melanoma

Measured: growth

CC1=C(C(=O)Nc2ccccc2)C(c2ccc3ccccc3c2)n2c(nc3ccccc32)N1 (configuration not stated)
inactive: NCI-H226 lung 84% | NCI-H322M lung 66.3% | HOP-62 NSCLC 113% | HOP-92 NSCLC 64.2% | NCI-H522 lung 63% | 786-0 renal 10.6% | COLO 205 colon 112% | DU-145 prostate 46.2% | K-562 leukemia 43.8% | MALME-3M melanoma 72.5% | RXF 393 renal 53.3% | SF-268 CNS 72.5% | SF-295 CNS 37% | SF-539 CNS 81.8% | UACC-257 melanoma 81.1% | M14 melanoma 66.6%
active: NCI-H460 lung -45.5% | A549/ATCC NSCLC 8.83% | MDA-MB-231 breast 5.61%

O=C(NNC(=S)NC(=O)c1ccccc1)c1ccc(OCc2nc3ccc(Cl)cc3[nH]2)cc1
inactive: NCI-H460 lung 11.6% | DU-145 prostate 26.3%
active: NCI-H226 lung -43.9% | NCI-H322M lung -41.5% | HOP-62 NSCLC -64.3% | HOP-92 NSCLC -10.8% | NCI-H522 lung 1.39% | A549/ATCC NSCLC -29.2% | 786-0 renal 0.779% | COLO 205 colon -22.5% | K-562 leukemia 4.64% | MALME-3M melanoma -75.4% | MDA-MB-231 breast -71.2% | RXF 393 renal -56.7% | SF-268 CNS -2.2% | SF-295 CNS -80.9% | SF-539 CNS -91.2% | UACC-257 melanoma -24.8% | M14 melanoma -54.5%

CS(=O)(=O)Nc1cncc(-c2ccc3ncnc(NCc4ccccc4)c3c2)c1
inactive: NCI-H226 lung 38.5% | NCI-H322M lung 47.2% | HOP-62 NSCLC 46.5% | NCI-H460 lung 83.3% | NCI-H522 lung 39.4% | A549/ATCC NSCLC 90.1% | 786-0 renal 55% | COLO 205 colon 41.9% | DU-145 prostate 55.2% | K-562 leukemia 33.6% | MALME-3M melanoma 27.8% | MDA-MB-231 breast 40% | RXF 393 renal 35.6% | SF-268 CNS 31.7% | SF-295 CNS 42.8% | SF-539 CNS 23.9% | UACC-257 melanoma 74.5% | M14 melanoma 49%
active: HOP-92 NSCLC -12.3%

O=C(N/N=C/c1c[nH]c2ccccc12)Nc1ccc(F)c(Cl)c1
active: NCI-H522 lung -29.1%
inactive: NCI-H226 lung 65.6% | NCI-H322M lung 85.8% | HOP-62 NSCLC 53.8% | NCI-H460 lung 23% | HOP-92 NSCLC 39.9% | A549/ATCC NSCLC 39.4% | 786-0 renal 33.9% | COLO 205 colon 33.7% | DU-145 prostate 61.5% | K-562 leukemia 15.4% | MALME-3M melanoma 56.3% | MDA-MB-231 breast 61.3% | RXF 393 renal 18.3% | SF-268 CNS 39.7% | SF-295 CNS 13.8% | SF-539 CNS 27.3% | UACC-257 melanoma 60.9% | M14 melanoma 33.7%

Nc1nc(-c2ccccc2)c(N=Nc2ccc(Cl)cc2Cl)s1
inactive: A549/ATCC NSCLC 12.5%
active: NCI-H226 lung -17.4% | NCI-H322M lung 4.7% | HOP-62 NSCLC -61.9% | NCI-H460 lung -66.8% | HOP-92 NSCLC -54.1% | NCI-H522 lung -15.3% | 786-0 renal -51.9% | COLO 205 colon -16.6% | DU-145 prostate 2.88% | K-562 leukemia -44.7% | MALME-3M melanoma -47.5% | MDA-MB-231 breast -89.5% | RXF 393 renal -69.7% | SF-268 CNS -46% | SF-295 CNS -90.5% | SF-539 CNS -77.2% | UACC-257 melanoma -2.45% | M14 melanoma -59.6%

CC1(C)CC(=O)C2=C(C1)OC(N)=C(c1nc3ccccc3[nH]1)C2c1ccc(Cl)cc1 (configuration not stated)
inactive: NCI-H226 lung 65.7% and 123% | NCI-H322M lung 51.3% and 101% | HOP-62 NSCLC 87% and 116% | NCI-H460 lung 57% and 112% | HOP-92 NSCLC 54.8% and 119% | NCI-H522 lung 55% and 111% | A549/ATCC NSCLC 64.6% and 115% | 786-0 renal 62.1% and 102% | COLO 205 colon 78.8% and 121% | DU-145 prostate 74% and 99.8% | K-562 leukemia 61.5% and 104% | MALME-3M melanoma 41.8% and 97.3% | MDA-MB-231 breast 79.1% and 105% | RXF 393 renal 55% and 106% | SF-268 CNS 67.8% and 102% | SF-295 CNS 22.9% and 103% | SF-539 CNS 29.3% and 106% | UACC-257 melanoma 97.4% and 109% | M14 melanoma 85.6% and 118%

COc1cc(C2CC(c3ccc(F)cc3)=Nc3c(N)nc(N)nc3N2)ccc1Oc1nc(Nc2ccc(F)cc2)nc(N(C)C)n1 (configuration not stated)
inactive: NCI-H226 lung 85.8% | NCI-H322M lung 105% | HOP-62 NSCLC 86.3% | NCI-H460 lung 10.1% | HOP-92 NSCLC 36.8% | NCI-H522 lung 60.6% | A549/ATCC NSCLC 58.5% | 786-0 renal 43.9% | COLO 205 colon 56.2% | DU-145 prostate 55.8% | K-562 leukemia 15.5% | MALME-3M melanoma 52.5% | MDA-MB-231 breast 44.2% | RXF 393 renal 17.2% | SF-268 CNS 63.4% | SF-295 CNS 40.3% | SF-539 CNS 69.6% | UACC-257 melanoma 38.7% | M14 melanoma 56.6%

Cc1ccc(C2CC(c3ccc(S(=O)(=O)NCCNc4nc(N(C)C)nc(N5CCOCC5)n4)cc3)=Nc3c(N)nc(N)nc3N2)cc1 (configuration not stated)
inactive: NCI-H226 lung 63.8% | NCI-H322M lung 77.3% | HOP-62 NSCLC 63.9% | NCI-H460 lung 53.6% | NCI-H522 lung 80.1% | A549/ATCC NSCLC 62.2% | 786-0 renal 32.8% | COLO 205 colon 72.3% | DU-145 prostate 66% | K-562 leukemia 22.8% | MALME-3M melanoma 57.3% | MDA-MB-231 breast 31% | RXF 393 renal 10.6% | SF-268 CNS 45.2% | SF-295 CNS 32.7% | SF-539 CNS 43.8% | UACC-257 melanoma 72.6% | M14 melanoma 44.7%
active: HOP-92 NSCLC -9.13%

COc1cc(/C=N/NC(=O)c2ccc(OCc3nc4ccc(Cl)cc4[nH]3)cc2)cc(OC)c1OC
inactive: NCI-H226 lung 35.5% | NCI-H322M lung 55.1% | HOP-62 NSCLC 64.2% | NCI-H460 lung 44.7% | HOP-92 NSCLC 118% | NCI-H522 lung 26.2% | A549/ATCC NSCLC 59.2% | 786-0 renal 29.3% | COLO 205 colon 29.3% | DU-145 prostate 64.5% | K-562 leukemia 14.7% | MALME-3M melanoma 14.1% | MDA-MB-231 breast 52.8% | SF-268 CNS 70% | SF-295 CNS 13.2% | SF-539 CNS 30.2% | UACC-257 melanoma 42.3% | M14 melanoma 42.6%
active: RXF 393 renal -26.2%

Cn1ncc2c(N)nc(Oc3ccccc3-c3ccccc3)nc21
active: K-562 leukemia 6.56%
inactive: NCI-H226 lung 45.2% | NCI-H322M lung 72.2% | HOP-62 NSCLC 57.9% | NCI-H460 lung 14.5% | HOP-92 NSCLC 62.4% | NCI-H522 lung 22.2% | A549/ATCC NSCLC 55.9% | 786-0 renal 52.6% | COLO 205 colon 33.9% | DU-145 prostate 73.1% | MALME-3M melanoma 25.7% | MDA-MB-231 breast 43% | RXF 393 renal 25% | SF-268 CNS 55.6% | SF-295 CNS 27.2% | SF-539 CNS 25.9% | UACC-257 melanoma 63.5% | M14 melanoma 13.6%

CCN(C(=O)CN1C(=O)/C(=C/c2ccco2)SC1=S)C1CCS(=O)(=O)C1 (configuration not stated)
inactive: NCI-H226 lung 99.1% | NCI-H322M lung 99.8% | HOP-62 NSCLC 123% | NCI-H460 lung 101% | HOP-92 NSCLC 103% | NCI-H522 lung 47.5% | A549/ATCC NSCLC 102% | 786-0 renal 101% | COLO 205 colon 120% | DU-145 prostate 101% | K-562 leukemia 89.9% | MALME-3M melanoma 104% | MDA-MB-231 breast 108% | RXF 393 renal 109% | SF-268 CNS 95.4% | SF-295 CNS 105% | SF-539 CNS 98% | UACC-257 melanoma 98.2% | M14 melanoma 97.3%

CCCCCCCCc1ccc(C(=O)Nc2cccc(O)c2)cc1
active: HOP-92 NSCLC -4.35%
inactive: NCI-H226 lung 67.8% | HOP-62 NSCLC 101% | NCI-H460 lung 90.5% | NCI-H522 lung 23% | A549/ATCC NSCLC 90.3% | 786-0 renal 73.5% | COLO 205 colon 121% | DU-145 prostate 80.1% | K-562 leukemia 22.6% | MALME-3M melanoma 77.1% | MDA-MB-231 breast 78.9% | RXF 393 renal 86.6% | SF-268 CNS 93.1% | SF-295 CNS 75% | SF-539 CNS 79.7% | UACC-257 melanoma 79.3% | M14 melanoma 76.4%
